In PubChem BioAssay AID720697 (Broad Institute, 2013):
Results with a measured potency or affinity are listed apart. Results filed as inconclusive are left out. Unmarked numbers belong to inactive results.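 How the source made its calls: active means signal loss with fitted half-maximal concentration at or below twice the top valid tested dose in every test run; inconclusive means runs disagree, flat 30 to 70% signal loss, or poor fit; inactive means all runs flat, opposite direction, or potency beyond limit.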

Assay: HEK293T cytotoxicity, dose response, cytotoxicity control for miR-122 modulator project, cell-based, inhibitor set, cherry-pick, set 2 (AID 720697);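 further: 0% = median of neutral control wells and -100% = MG132 positive control wells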
Conditions: HEK293T viability, CellTiter-Glo luminescence, 48 h; series mostly up to 26 µM; activity change, negative = cytotoxicity: at the top concentration

| SMILES | activity change, negative = cytotoxicity |
| --- | --- |
| Cn1c(NC(=O)c2ccco2)c(-c2ccccc2Cl)c(=O)c2ccccc21 | 10.7% |
| CNC[C@@H]1Oc2cc(C#CC3CCCCC3)ccc2S(=O)(=O)N([C@@H](C)CO)C[C@@H]1C | -99.5% |
| CN1C(=O)c2cc(NC(=O)c3cccc(F)c3)ccc2OC[C@@H]2O[C@@H](CC(=O)O)CC[C@@H]21 | 30.4% [at 23.5 µM] |
| COc1cccc(NC(=O)Nc2ccc3c(c2)C(=O)N(C)[C@@H]2CC[C@H](CC(=O)O)O[C@H]2CO3)c1 | 90.2% |
| COCC(=O)N1[C@@H](CO)[C@@H]2c3ccccc3N(C(=O)c3cccnc3)C[C@@H]21 | 42.3% |
| C[C@H]1CN([C@@H](C)CO)S(=O)(=O)c2ccc(C3=CCCC3)cc2O[C@H]1CN(C)Cc1cccnc1 | -21.6% |
| C[C@H](CO)N1C[C@H](C)[C@H](CN(C)C(=O)NC2CCCCC2)Oc2ncc(-c3cccc(C(F)(F)F)c3)cc2C1=O | 124% [at 23.5 µM] |
| CN1C(=O)c2cc(NC(=O)c3cccc(F)c3)ccc2OC[C@@H]2O[C@H](CC(=O)Nc3ccccc3)CC[C@H]21 | 107% |
| CN(C)CCCN(C(=O)CCc1ccccc1)c1nc2ccc(Br)cc2s1 | 22.8% |
| C/C=C/c1ccc([C@@H]2[C@@H](CO)N(Cc3ccccn3)[C@H]2CNC(=O)CC)cc1 | 51.4% [at 23.5 µM] |
| C[C@H]1CN([C@@H](C)CO)C(=O)c2cc(-c3ccc(C#N)cc3)cnc2O[C@H]1CN(C)C(=O)Nc1ccc(C(F)(F)F)cc1 | 33.3% |
| CN1C(=O)c2cc(NC(=O)c3cccs3)ccc2OC[C@H]2O[C@H](CC(=O)NCC(F)(F)F)CC[C@H]21 | 127% |
| CCCNC(=O)N1[C@H](CO)[C@@H](c2ccccc2)[C@H]1CNC(=O)c1ccccc1 | 70.2% |
| CN1C(=O)c2cc(NC(=O)c3cccc(F)c3)ccc2OC[C@H]2O[C@H](CC(=O)N3CCc4ccccc4C3)CC[C@H]21 | 62.5% |
| Cc1ccccc1-c1ccc2c(c1)O[C@@H](CN(C)C(=O)Nc1ccc(F)cc1)[C@@H](C)CN([C@@H](C)CO)S2(=O)=O | 66.7% |
| C/C=C/c1ccc([C@@H]2[C@H](CO)N[C@H]2CN(CC(C)C)C(=O)c2ccccn2)cc1 | 29.5% |
| COc1cccc(C(=O)Nc2ccc3c(c2)C(=O)N(C)[C@H]2CC[C@H](CC(=O)NCc4ccc(F)cc4)O[C@@H]2CO3)c1 | 117% |
| C/C=C/c1ccc([C@H]2[C@@H](CO)N(Cc3ccccn3)[C@H]2CNC(C)=O)cc1 | 156% [at 23.5 µM] |
| CC(C)C(=O)Nc1ccc2c(c1)C(=O)N(C)[C@@H]1CC[C@H](CC(=O)NCC3CC3)O[C@H]1CO2 | 7.63% [at 23.5 µM] |
| CN1C(=O)c2cc(NC(=O)c3cccc(F)c3)ccc2OC[C@H]2O[C@@H](CC(=O)O)CC[C@@H]21 | 123% |

| SMILES | activity change, negative = cytotoxicity |
| --- | --- |
| COCC(=O)N(C)C[C@H]1Oc2cc(C#Cc3cccnc3)ccc2S(=O)(=O)N([C@@H](C)CO)C[C@@H]1C | 3.54% |
| C[C@@H]1CN([C@H](C)CO)S(=O)(=O)c2ccc(C3=CCCC3)cc2O[C@@H]1CN(C)C(=O)Cc1ccncc1 | 139% |
| CN1C(=O)c2cc(NC(=O)c3cccc(F)c3)ccc2OC[C@@H]2O[C@H](CC(=O)O)CC[C@@H]21 | 120% [at 23.5 µM] |
| Cc1nn(C)cc1NC(=O)C[C@H]1CC[C@H]2[C@H](COc3ccc(NC(=O)c4cccc(F)c4)cc3C(=O)N2C)O1 | 132% |
| CCN(C[C@H]1N[C@@H](CO)[C@@H]1c1ccc(C2=CCCC2)cc1)C(=O)c1cccnc1 | -38.7% |
| CC(=O)Oc1ccc2c(c1)C(=O)c1ccccc1CO2 | -73.2% |
| COc1ccc(NS(=O)(=O)c2ccc(NC(=O)C(C)(C(F)(F)F)C(F)(F)F)cc2)nn1 | 69.7% |
| c1ccc(-c2nnc3n2CCCC3)cc1 | 47.8% |
| CN1C(=O)c2cc(NS(=O)(=O)c3cccc(F)c3)ccc2OC[C@@H]2O[C@@H](CC(=O)O)CC[C@@H]21 | 136% [at 23.5 µM] |
| Cc1noc(C)c1NC(=O)Nc1ccc2c(c1)C(=O)N(C)[C@@H]1CC[C@H](CC(=O)N[C@H]3CCN(Cc4ccccc4)C3)O[C@H]1CO2 | 109% |
| N#Cc1ccc(C(=O)Nc2ccc(N3CCN(C(=O)c4ccco4)CC3)cc2)c(F)c1 | -30.3% [at 6 µM] |
| CCC(=O)N1C[C@H]2[C@@H](c3ccccc31)[C@H](CO)N2C(=O)Nc1ccccc1F | -17.6% [at 23.5 µM] |
| C[C@@H]1CN([C@H](C)CO)S(=O)(=O)c2ccc(C3=CCCCC3)cc2O[C@@H]1CN(C)C(=O)Nc1ccc2c(c1)OCO2 | 88.1% |
| CN1C(=O)c2cc(NC(=O)Cc3ccccc3)ccc2OC[C@@H]2O[C@@H](CC(=O)NCc3ccc(Cl)cc3)CC[C@H]21 | 24.9% |
| CN(C)CCNC(=O)C1CC(=O)N(c2ccc(F)c(Cl)c2)C1 (centres undefined) | 22.1% |
| CNC[C@@H]1Oc2cc(C#Cc3cccc(OC)c3)ccc2S(=O)(=O)N([C@@H](C)CO)C[C@@H]1C | -74.1% |
| CO[C@@H]1CN(C)C(=O)c2cc(NC(=O)Nc3cc(Cl)cc(Cl)c3)ccc2OC[C@H](C)NC[C@H]1C | 10.9% |
| COCC(=O)Nc1ccc2c(c1)C(=O)N(C)[C@H]1CC[C@@H](CC(=O)NCCCN(C)C)O[C@H]1CO2 | 72.5% |
| CN1C(=O)c2cc(NC(=O)c3cccs3)ccc2OC[C@@H]2O[C@H](CC(=O)NCC(F)(F)F)CC[C@H]21 | 20.5% |
